The panel holds about 79,000 compounds, 15% with a hit somewhere; the sample as a whole holds those more often. No stated cut-off is given here; in the data, active means growth inhibition above about 70%; inactive means the rest.
How the values were obtained:
[1] = NCI Yeast Anticancer Drug Screen. Data for the rad50 strain (AID 155);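 further: 0% = growth of vehicle-only cultures of the same strain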; conditions: S. cerevisiae rad50 strain growth inhibition; at 50.0 µM; hits give high values
In short: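 Relative growth inhibition (compound vs vehicle) was measured in yeast with a defined repair-gene alteration.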

[2] = NCI Yeast Anticancer Drug Screen. Data for the mec2-1 strain (AID 157); conditions: S. cerevisiae mec2-1 strain, at 50.0 µM, hits give high values
In short: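 Each compound was tested on mec2-1 yeast, a strain altered in DNA damage repair or cell cycle control. Growth inhibition is reported relative to vehicle.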

[3] = NCI Yeast Anticancer Drug Screen. Data for the sgs1 mgt1 strain (AID 161);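 further: 0% = growth of cultures given vehicle only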; conditions: S. cerevisiae sgs1 mgt1 strain, at 50.0 µM, hits give high values
In short: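 Genetically altered yeast, compound exposure, growth inhibition relative to vehicle.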

[4] = NCI Yeast Anticancer Drug Screen. Data for the cln2 rad14 strain (AID 165);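 further: 0% = growth equal to vehicle treated cultures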; conditions: S. cerevisiae cln2 rad14 strain, at 50.0 µM, hits give high values
In short: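 Test compounds were added to cln2 rad14 yeast cultures; inhibition of growth was then determined by comparison with vehicle treatment.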

[5] = NCI Yeast Anticancer Drug Screen. Data for the bub3 strain (AID 167); conditions: S. cerevisiae bub3 mutant strain, at 50.0 µM, hits give high values
In short: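 Screening used yeast with an engineered genetic alteration affecting cell cycle control. Compound-exposed cultures were compared with vehicle cultures, and reduced growth was taken as inhibition.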

[6] = NCI Yeast Anticancer Drug Screen. Data for the mlh1 rad18 strain (AID 175); conditions: S. cerevisiae mlh1 rad18 strain growth inhibition; at 50.0 µM; hits give high values
In short: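 Inhibition values reflect reduced growth of mutant yeast versus vehicle-treated controls following compound exposure; the mutations affect DNA damage repair.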

Measured: growth inhibition

CCOC(=O)c1ccc2c(c1)CCC(C)(C)O2
inactive: [1] -5.55% | [2] -4.8% | [3] 7.3% | [4] -13.9% | [5] 11.5% | [6] -7.15%

NS(=O)(=O)c1cccc(C(F)(F)F)c1
inactive: [1] -7.95% | [2] -37.9% | [3] -13.6% | [4] -21.7% | [5] -16.4% | [6] -7.2%

Cc1ccc(S(=O)(=O)/C(C#N)=C/n2c(=S)[nH]c3ccc([N+](=O)[O-])cc32)cc1
inactive: [1] -14.3% | [2] -21.1% | [3] -9.05% | [4] -3.25% | [5] -10.6% | [6] 3.3%

CC(C)C1=C(Cc2ccccc2)C(=O)O/C1=C\c1cc(Cl)c(O)c(Cl)c1
inactive: [1] 19.9% | [2] 8% | [3] 24.6% | [4] 25.6% | [5] 32.5% | [6] -30.9%

O=C1C(/C=N\C(=S)NCc2ccccc2)=C(O)c2ccccc21
inactive: [1] -31.9% | [2] -30.2% | [3] -27.1% | [4] 15.7% | [5] -3.45% | [6] -7.05%

COc1cccc2c1CCC1(O)OC(=O)CC21 (stereo not given)
inactive: [1] -17.4% | [2] 5.15% | [3] -20.5% | [4] 2.1% | [5] -6.5% | [6] -15.1%

COc1ccc(/C=C/C(=O)C(C)(C)C)cc1OC
inactive: [1] 25.4% | [2] 3.9% | [3] 3.6% | [4] 31.5% | [5] 27.9% | [6] 23.2%

C1CCC2C(C1)CCCC2CC1CCCC2CCCCC21 (stereo not given)
inactive: [1] -11.2% | [2] 1.1% | [3] -10.3% | [4] -17.5% | [5] -9.05% | [6] -4.65%

Cc1ccc(C(C)C)cc1NC=O
inactive: [1] -6.55% | [2] -13.3% | [3] -20.1% | [4] 0.05% | [5] -2.6% | [6] 5.4%

c1ccc(-c2nnc(-c3ccccn3)c3c2C[C@@H]2C[C@@H]4Cc5c(-c6ccccn6)nnc(-c6ccccn6)c5[C@@H]4[C@H]32)nc1
inactive: [1] -4.95% | [2] 0.1% | [3] -16.4% | [4] 9.25% | [5] 10.3% | [6] -17.4%

Cc1cccc(F)c1C
inactive: [1] 24.9% | [2] -14.5% | [3] 4.9% | [4] 6.1% | [5] 3.2% | [6] 7.25%

O=C(Cl)C(c1ccccc1)N1C(=O)c2ccccc2C1=O (stereo not given)
inactive: [1] 7.15% | [2] 2.15% | [3] 0% | [4] -38.5% | [5] -4% | [6] 0.95%

CCC(CC)C(=O)OCCCc1ccccc1
inactive: [1] 3.95% | [2] -0.05% | [3] 10.4% | [4] -7.4% | [5] 11.9% | [6] 4.4%

Cc1cc(Cl)ncc1[N+](=O)[O-]
inactive: [1] -12.2% | [2] 14.3% | [3] 7.55% | [4] -15.9% | [5] -9.65% | [6] 5.75%

COc1cc([N+](=O)[O-])c2nccc(C)c2c1
inactive: [1] 13.1% | [2] 6.1% | [3] -0.6% | [4] -5.05% | [5] -5.1% | [6] 18.6%

CCCCCCCCCCCC(=O)NC(=S)Nc1ccc(C)c(C)c1
inactive: [1] 8.65% | [2] 58.2% | [3] 54.6% | [4] -13.6% | [5] 57.5% | [6] 36.9%

NC(=S)c1ccccn1
inactive: [1] 18.6% | [2] 11.4% | [3] 32.8% | [4] -22.5% | [5] 2.4% | [6] 26.9%

C[C@@H]1C(=O)OCC2=C3C[C@@H](CC[C@@]3(C)C=CC2=O)[C@H](C)C(=O)OCC2=C3C[C@H]1CC[C@@]3(C)C=CC2=O
inactive: [1] 4.3% | [2] -3.7% | [3] -1.35% | [4] 15.7% | [5] 1.7% | [6] 20.8%

CN(C)CCNc1ccc(CO)c2sc3ccc(O)cc3c(=O)c12
inactive: [1] 11.4% | [2] -3.65% | [3] 12.1% | [4] -32% | [5] 12.2% | [6] -9.25%

CC(OP(=O)(O)O)C(N)C(=O)O (stereo not given)
inactive: [1] 0.4% | [2] -34% | [3] -44.9% | [4] -39.1% | [5] -19.9% | [6] -5.2%
